Screening data from PubChem BioAssay.
This is a sample that favours compounds with a hit; in the whole collection about 10% have one here.
HEK293 tox = Cytotoxic Profiling in HEK 293 Cell Line of Diverse Libraries Using Quantitative High-Throughput Screening. HEK 293 viability, ATP luminescence (CellTiter-Glo), 48-72 h. Potency, µM (titrated, usually from 115 µM), usual class: inhibitors. actives 6.6% (n = 94,000). AID 1345083, 2018; further: nearly all actives have a fitted effect of over 60% in size
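Read-out: CellTiter-Glo ATP luminescence. Cells: HEK 293, 250 cells/well. Exposure: 48 or 72 hr, 37 degree Celsius.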
NIH3T3 tox = Cytotoxic Profiling in NIH 3T3 Cell Line of Diverse Libraries Using Quantitative High-Throughput Screening | actives 4.3% (n = 94,000) | AID 1345082, 2018 | Potency, µM (highest dose often 96.7 µM), hits mostly inhibitors | NIH 3T3 viability, CellTiter-Glo ATP luminescence, 48-72 h; further: nearly all actives have a fitted effect of over 55% in size
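Cytotoxicity was measured by CellTiter-Glo ATP luminescence after 48 or 72 h compound exposure at 37 °C. Mouse NIH 3T3 fibroblasts were seeded at 400 cells/well and dosed by 23 nL pin transfer.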
FLuc inh = Firefly luciferase inhibition profiling of diverse chemical library using quantitative high-throughput screening; Luciferin 4-monooxygenase (Photinus pyralis), P08659; purified P. pyralis luciferase, luminescence, biochemical; Potency, µM (titrated, usually from 115 µM), hits mostly inhibitors; actives 2.5% (n = 76,000); further: nearly all actives have a fitted effect of over 65% in size
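Luminescence read by CCD imager after adding enzyme (10nM final) to wells holding compound, titrated in qHTS. Substrates 10uM each D-luciferin and ATP; buffer 50mM Tris acetate pH 7.5, 10mM Mg acetate, Tween-20, BSA.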
hNpr1 antagonist = Natriuretic polypeptide receptor (hNpr1) antagonism - Primary qHTS | actives 1.6% (n = 76,000) | HEK293 hNpr1 GloSensor cGMP, ANP-stimulated luminescence | AID 1347048, 2019 | Potency, µM (top dose mostly 46.3 µM), actives largely listed as inhibitors; calls by dose curve; further: nearly all actives have a fitted effect of over 60% in size
Target sequence (P16066 whole entry, looked up): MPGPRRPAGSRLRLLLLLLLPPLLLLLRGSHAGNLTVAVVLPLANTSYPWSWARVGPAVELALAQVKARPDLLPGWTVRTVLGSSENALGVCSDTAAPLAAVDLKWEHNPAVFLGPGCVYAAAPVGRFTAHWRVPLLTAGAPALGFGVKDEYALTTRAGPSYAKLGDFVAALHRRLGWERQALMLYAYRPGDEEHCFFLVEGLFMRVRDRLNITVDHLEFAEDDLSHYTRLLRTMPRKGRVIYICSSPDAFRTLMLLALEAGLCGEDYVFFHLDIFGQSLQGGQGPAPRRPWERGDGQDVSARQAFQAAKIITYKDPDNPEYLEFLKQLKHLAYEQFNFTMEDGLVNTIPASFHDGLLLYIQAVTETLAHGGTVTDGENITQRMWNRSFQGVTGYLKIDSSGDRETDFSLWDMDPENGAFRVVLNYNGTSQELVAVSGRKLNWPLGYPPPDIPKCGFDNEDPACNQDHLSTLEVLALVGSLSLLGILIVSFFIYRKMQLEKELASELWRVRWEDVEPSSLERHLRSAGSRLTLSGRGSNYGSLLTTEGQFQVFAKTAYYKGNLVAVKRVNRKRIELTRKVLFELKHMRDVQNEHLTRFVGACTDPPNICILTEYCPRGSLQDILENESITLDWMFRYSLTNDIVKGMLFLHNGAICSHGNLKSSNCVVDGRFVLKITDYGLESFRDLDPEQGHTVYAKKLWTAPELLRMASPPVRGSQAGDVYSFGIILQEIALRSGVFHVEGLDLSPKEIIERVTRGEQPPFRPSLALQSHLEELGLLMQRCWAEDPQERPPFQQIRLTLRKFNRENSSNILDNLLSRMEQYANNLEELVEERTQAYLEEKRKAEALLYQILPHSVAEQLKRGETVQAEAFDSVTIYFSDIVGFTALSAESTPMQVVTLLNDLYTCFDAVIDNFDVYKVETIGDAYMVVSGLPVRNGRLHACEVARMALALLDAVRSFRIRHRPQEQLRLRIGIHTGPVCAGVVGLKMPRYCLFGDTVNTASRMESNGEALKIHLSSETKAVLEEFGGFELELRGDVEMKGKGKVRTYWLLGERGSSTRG
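Compound pre-incubated 30 min at room temperature on GloSensor-loaded HEK293 cells stably carrying hNpr1 and the pGS-40F cGMP biosensor. Stimulation uses hNppA at 0.1 nM final; luminescence is taken at baseline and 20 min post-agonist.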
GPT2 inh = Primary qHTS assay for inhibitors of Glutamate pyruvate transaminase 2 (GPT2); Alanine aminotransferase 2 (Homo sapiens), Q8TD30; Recombinant GPT2, coupled pyruvate oxidase/HRP Amplex Red fluorescence; Potency, µM (top dose mostly 57.7 µM), most hits filed as inhibitors; actives 0.25% (n = 100,000); further: nearly all actives have a fitted effect of over 60% in size
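Fluorescence read-out: pyruvate from GPT2 turnover coupled to pyruvate oxidase, HRP and Amplex Red (0.2mM ThPP, 0.2U/mL PO and HRP, 50uM Amplex final). Substrates 250uM a-KG, 2mM L-alanine; enzyme 10ng/uL; 30 min RT.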
Numbers stand for hits; - = inactive; ? = inconclusive; . = no result given; [ ] = dose if it differs, or a comment. Unless noted, the call rests on the fitted dose curve; in most records, active means well fitted curve in the direction sought with a large enough effect; inconclusive means small, poorly fitted or top-dose-only effect, or another doubt; inactive means no such curve, though single readings can be large; an effect the other way counts as inactive or inconclusive.

SMILES	HEK293 tox	NIH3T3 tox	FLuc inh	hNpr1 antagonist	GPT2 inh
O=C(C1CCOCC1)N1CC(Oc2ccc(-c3nc(-c4ccccc4)no3)cc2)C1	?	-	?	?	-
O=C(NCc1cccc(Cl)c1)c1ccc2nnc(-c3ccc(OC(F)(F)F)cc3)n2c1	?	-	.	.	-
Cc1ccc([S+](=O)([O-])N2CCC(C(=O)N3CCCC(c4nc5ncccc5[nH]4)C3)CC2)cc1 (stereo not drawn)	28.2µM	?	.	.	-
CC(=O)N1CCCC(C(=O)N2CCCC(c3nc4ccncc4[nH]3)C2)C1 (stereo not drawn)	-	-	.	.	-
COc1cccc(-c2noc(N3CCCC3)n2)c1OC	-	-	?	-	-
O=C(NCc1cccc(C(F)(F)F)c1)c1ccc2nc(-c3ccncc3)oc2c1	?	?	.	.	-
COc1ccc(CC(=O)N[C@H]2C[C@@H](c3nc(-c4ccc(OC(F)(F)F)cc4)no3)N(C)C2)cc1	35µM	?	-	?	?
Cn1cccc1CN1CCCC(C(=O)NCc2ccccc2)CCNC(=O)CC1 (stereo not drawn)	79.4µM	?	-	-	-
C#CCNC(=O)C1CCN(c2nccc(Nc3ccccc3Cl)n2)CC1	?	45µM	.	.	-
Cc1ccc(C(=O)N2CCCC(N3C(=O)c4c(c(C)nn4-c4ccccc4)C3C(C)C)C2)cc1 (stereo not drawn)	45µM	?	.	.	.
Cc1nn(-c2ccccc2)c2c1C(C(C)C)N(C1CN(C(=O)c3ccccn3)C1)C2=O (stereo not drawn)	-	?	.	.	.
CC(C)NC[C@H]1O[C@@H]2C[C@@H](CC(=O)NC(C)C)O[C@@H]2[C@@H]1O	-	-	-	-	-
COc1ccc(-c2cc(N3CCCN(C(=O)Cc4cccc(OC)c4)CC3)n[nH]2)cc1	?	-	-	-	?
CC(=O)Nc1ccc(-c2ccc(=O)n3c2[C@@H]2C[C@@H](CN(S(=O)(=O)c4ccc(Cl)cc4)C2)C3)cc1	14.1µM	-	-	-	-
O[C@H]1CC[C@@H](Cc2cc(-c3ccc(F)cc3)on2)O[C@@H]1CNC1CCOCC1	-	-	?	-	-
CC(C)CN(C)C(=O)c1cc(-c2cnn(C(C)C)c2)nc2cc(F)ccc12	-	?	?	-	-
COCCCNC(=O)c1ccc2oc(-c3ccncc3)nc2c1	-	-	.	.	-
Cc1ccc(C(=O)NC2CCN(C(=O)c3ccc(-c4cncnc4)cc3)CC2)cc1	-	-	.	.	-
O=C(C1CC1)N1CCc2nc(-c3ccc(Cl)cc3)nc(-c3ccccc3)c2C1	40µM	?	-	-	-
COc1ccc(-c2ccnc(N[C@H]3CO[C@H]4[C@@H]3OC[C@@H]4NC(=O)c3ccc4c(c3)OCO4)n2)cc1	31.6µM	?	-	?	-
COc1ccc(CN2CC3(CCN(C(=O)c4ccc(OC)c(F)c4)CC3)C2=O)cc1	-	-	-	-	-
CN(C)C(=O)NC1CCCN(c2ccc3nnc(-c4ccccc4)n3n2)C1 (stereo not drawn)	?	44.7µM	.	.	.
Cc1ccc(NC(=O)N2CCC(CCNC(=O)c3ccccn3)CC2)cc1F	?	?	.	.	-
O=C(O)CCn1ncc2cc(OCC3CCN(C(=O)Oc4ccccc4)CC3)ccc21	-	28.2µM	-	.	-
CC(C)(C)c1cc(C[C@H]2CNCC[C@H]2CC(=O)Nc2nccs2)no1	100µM	?	-	-	-
SMILES	HEK293 tox	NIH3T3 tox	FLuc inh	hNpr1 antagonist	GPT2 inh
COc1ccccc1C(=O)N1CCC2(CC1)COc1ccccc1[S+](=O)([O-])N2	-	-	.	.	-
CC1=C[C@@H](CN(C)CCO)[C@H](C(C)C)C[C@H]1Cc1nnc(-c2ccc(C)cc2)o1	89.1µM	?	-	-	-
Cc1c(-c2cn(C)c(=O)n3cc(COc4ccc(Cl)cc4)nc23)cnn1C	?	?	?	-	?
COc1cccc(Nc2csc(CN3CCCC(C)(NC(C)=O)C3)c2)c1 (stereo not drawn)	?	?	?	-	-
COc1cccc(Nc2cnc3ccc(-c4ccccc4OC)nn23)c1	79µM	?	-	-	?
CC(=O)N[C@@H]1C=C[C@@H](c2c(C)nn(-c3ccc(C)c(Cl)c3)c2C)C1	?	79.4µM	?	?	-
O=C(C1CCC(N2Cc3cccn3C2=O)CC1)C1CCN(C(=O)c2ccccc2)CC1 (stereo not drawn)	?	-	.	.	-
CCCN1CCC2(CCN(C(=O)c3ccc(OC)cc3)CC2)Oc2ccccc21	44.7µM	?	-	-	-
Cc1cccc(OCCc2noc(C3CCCN3C(=O)Nc3ccccc3)n2)c1 (stereo not drawn)	?	?	.	.	-
COc1ccc(-c2cc(C[C@H]3CNCC[C@H]3CC(=O)NCc3cccs3)no2)cc1	56.2µM	89.1µM	-	-	?
Cn1ncc2c(C(=O)Nc3ccccc3Cl)cc(-c3ccccc3C(F)(F)F)nc21	?	-	.	.	.
O=C(c1ccsc1)N1CCC2(CC1)NC(=O)N(Cc1cccc(Cl)c1)C2=O	?	28µM	-	?	-
O=C(Nc1cc(-c2ccncc2)nn1-c1ccccc1)c1ccccc1	?	?	.	.	-
CN(C)c1ccc(-c2cc3c(ccn3C)c(C(=O)NCc3cccnc3)n2)cc1	?	?	?	-	-
CCOC(=O)C1(Cc2cccc(OC)c2)CCCNC1 (stereo not drawn)	?	-	-	-	?
COCCNc1cc(-c2cncc(C(=O)N3CCOCC3)n2)c2cc[nH]c2n1	-	-	-	-	-
COc1ccc(Nc2cc(-c3cccs3)nc3c(C)noc23)cc1OC	63µM	45µM	-	-	?
Cc1ccc(-c2cc(C(=O)NCCc3ccc(F)cc3)c3cnn(C)c3n2)c(C)c1	40µM	?	.	.	-
Cc1ccc(NC(=O)Cn2c(-c3ccc(Cl)cc3)nc(C)c(CCO)c2=O)cc1	31.6µM	?	-	-	-
Cc1ccc(CNC(=O)Cn2c(-c3ccccc3)nc(C)c(CCO)c2=O)cc1	79.4µM	?	-	-	-
O=C(c1ccccc1)N1CCCC2(CC(c3cccc(C(F)(F)F)c3)=NO2)C1 (stereo not drawn)	?	-	.	.	?
COc1ccc2c(c1)O[C@H]1[C@H](CO)CN([S+](=O)([O-])c3cccs3)[C@@H]21	50µM	?	.	.	.
